Measurements reported in ChEMBL document CHEMBL3433997, “St. Jude Leishmania screening dataset” (2016).

How the values were obtained:
Format in all cases: functional
[1] = biological target: Solute carrier family 2, facilitated glucose transporter member 1 (Homo sapiens) (UniProt P11166); experiment: ST_JUDE_LEISH: Cytotoxicity at 2uM final concentration against transgenic Leishmania Mexicana promastigotes LmGLUT1 that are glucose transport deficient and complemented with the human glucose transporter GLUT1. Activity is measured by DNA content using SYBR green in vitro
Chain of Solute carrier family 2, facilitated glucose transporter member 1 (Homo sapiens) (P11166 whole entry): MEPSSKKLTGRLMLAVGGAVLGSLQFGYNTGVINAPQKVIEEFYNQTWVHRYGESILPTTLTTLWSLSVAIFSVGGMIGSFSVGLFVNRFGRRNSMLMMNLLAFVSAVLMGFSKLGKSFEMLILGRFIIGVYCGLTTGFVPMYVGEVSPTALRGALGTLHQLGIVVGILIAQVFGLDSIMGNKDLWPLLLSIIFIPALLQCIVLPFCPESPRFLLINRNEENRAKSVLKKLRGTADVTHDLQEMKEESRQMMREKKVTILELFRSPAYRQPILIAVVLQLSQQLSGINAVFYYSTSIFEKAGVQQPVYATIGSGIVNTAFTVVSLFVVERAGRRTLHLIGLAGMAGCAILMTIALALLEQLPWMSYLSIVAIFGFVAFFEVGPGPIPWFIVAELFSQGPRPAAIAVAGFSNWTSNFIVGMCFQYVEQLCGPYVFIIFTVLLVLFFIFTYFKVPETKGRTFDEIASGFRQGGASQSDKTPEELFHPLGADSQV

[2] = biological target: Hexose transporter 1 (Plasmodium falciparum) (UniProt O97467); experiment: ST_JUDE_LEISH: Cytotoxicity at 2uM final concentration against transgenic Leishmania Mexicana promastigotes LmPfHT that are glucose transport deficient and complemented with the Plasmodium falciparum hexose transporter. Activity is measured by DNA content using SYBR green in vitro
[3] = biological target: Glucose transporter (Leishmania mexicana) (UniProt O61059); experiment: ST_JUDE_LEISH: Cytotoxicity at 2uM final concentration against transgenic Leishmania Mexicana promastigotes LmGT2 that are glucose transport deficient and complemented with the L. Mexicana glucose transporter 2. Activity is measured by DNA content using SYBR green in vitro

Row | SMILES | inhibition [1] [%] | inhibition [2] [%] | inhibition [3] [%]
1 | CCC[C@@H]([C@@H](CC(C)C)C(=O)N[C@H](C(=O)Nc1nccs1)C(C)(C)SCCNC(=O)OCC)N(O)C=O | 2.68 | 4.73 | 3.58
2 | O=C(NC1CCC(N2CCC(c3ccccc3C(F)(F)F)CC2)CC1)c1cc2ccccc2[nH]1 (centres undefined) | 8.86 | 5.68 | 31.2
3 | CCCC[C@@H](C(=O)NCc1ccccc1C(F)(F)F)N1C(=O)CCC1C(=O)Nc1ccc([N+](=O)[O-])cc1 (some centres undefined) | 1.1 | 2.37 | 2.75
4 | CCN1CCN(c2ccc(Nc3c4ccccc4nc4ccccc34)cc2)CC1 | 7.35 | 10.6 | 2.24
5 | CSc1ccc(NC(=O)Nc2cc(C)nc3ccccc23)cc1Br | -2.43 | 0.36 | 0.36
6 | Cc1ccc(C)c(NC(=O)Nc2ccc(Nc3nc(C)cc(N4CCOCC4)n3)cc2)c1 | 1.4 | 0.2 | -5.61
7 | COc1ccc(NC(=O)[C@H](Cc2ccccc2)Nc2cc(C)nc(NCCc3cccs3)n2)cc1 | 2.27 | 2.32 | -0.24
8 | Cc1ccc(Nc2nccc(NCC(O)c3ccc(C(F)(F)F)cc3)n2)cc1 (centres undefined) | 10 | 6.26 | 3.67
9 | O=C(Nc1ccc(F)cc1)N1CCCN(c2ccnc3cc(Cl)ccc23)CC1 | 0.02 | 0.34 | 1.11
10 | CC(C)c1ccc(-c2noc(SCC(=O)N(C)c3ccc(F)cc3)n2)cc1 | -1.33 | 0.23 | -0.55
11 | COc1cccc(C2CCN(CCN3CCC(CNC(=O)c4ccc(-c5ccc(C(F)(F)F)cc5)cc4)CC3)CC2)c1 | -0.53 | 1.07 | 1.17
12 | Cc1ccc(-n2nc3ccc(NC(=O)c4ccc([N+](=O)[O-])o4)cc3n2)cc1C | 60.8 | 82.4 | 40.3
13 | COc1ccc2nccc([C@@H](O)CN3CCC(NCc4nc5c([N+](=O)[O-])cccc5[nH]4)CC3)c2c1 | 2.43 | 2.99 | 1.31
14 | COc1cc(NC(=O)N2CCc3ccc(OCCN(C(C)C)C(C)C)cc32)cc(C(F)(F)F)c1 | 1.98 | 1.73 | 2.06
15 | COc1ccc(-c2ccc(NC(=O)c3cccc(Cl)c3)cc2)cc1CN1CCCC1 | 11.7 | 2.9 | 4.28
16 | CCOCCCNc1ncc(-c2ccsc2)c(-c2nc(C)cs2)n1 | 8 | 6.73 | 7.32
17 | c1ccc(-c2n[nH]cc2Nc2ccnc3ccccc23)nc1 | 5.35 | 3.76 | 3.97

Row | SMILES | inhibition [1] [%] | inhibition [2] [%] | inhibition [3] [%]
18 | CCn1c(-c2nonc2N)nc2c(-c3ccc(CO)o3)ncc(OCCCN)c21 | 6.54 | 3.21 | 5.17
19 | O=C(N[C@H](CC1CCCCC1)C(=O)NC1CCCc2ccccc21)c1ccc(O)c(-c2cccc([N+](=O)[O-])c2)c1 (some centres undefined) | 1.2 | 0.18 | 0.88
20 | COc1cccc2cc(C(=O)N[C@@H](CC(C)C)C(=O)N[C@H](C=NN3CC(=O)NC3=O)CC(C)C)oc12 | 2.8 | 3.84 | 2.23
21 | CSC1=NC(=Nc2c(C)cccc2C)C2(CCCCC2)N1c1ccccc1Cl | -1.1 | -1.21 | -2.07
22 | CN(CCCCCN1CCC(NC(=O)Nc2ccc(C(F)(F)F)cc2)C1)C(=O)/C=C/c1ccc(Cl)c(Cl)c1 (centres undefined) | 3.11 | 2.11 | 2.97
23 | CC1(C)NC(N)=NC(=N)N1OCCc1cccc2ccccc12 | 2.21 | 10.7 | 4.71
24 | COc1ccc2nccc(N3CCC(NCc4ccc5c(n4)NC(=O)CS5)CC3)c2n1 | 0.15 | -0.14 | 2.01
25 | CCCCNc1c(CC)c(C)c(C#N)c2nc3ccccc3n12 | 29.1 | 51.4 | 21.8
26 | O=C(c1ccc(O)c(-c2cc(Cl)cc(Cl)c2)c1)N(CCO)CCO | 2.23 | 1.98 | 3.14
27 | CCN(CC)CCCN(CCCN(CC)CC)c1cc(C)nc(Nc2ccc(Cl)cc2)n1 | 2.61 | 0.88 | 0.26
28 | FC(F)(F)c1ccc2[nH]c(-c3cccc(-c4cccc(CNCc5cnn(-c6ccccc6)n5)c4)c3)nc2c1 | 5.47 | 5.16 | 3.27
29 | COc1ccc(F)cc1-c1ccc(C(=O)N2CCCN(c3ccc(C(F)(F)F)cn3)CC2)cc1 | 2.4 | 1.75 | 4.03
30 | O=C(Cc1c[nH]cn1)Nc1ccc(-c2ccc(-c3nc4ccccc4[nH]3)s2)cc1 | 4.05 | 5.17 | 1.71
31 | Cc1ccccc1Cc1cccc(/N=C(\N)Nc2ccc(Cl)cc2)n1 | 5.38 | 5.38 | 2.51
32 | CC(C)C[C@H](Nc1ccnc(NCC2CCCCC2)n1)C(=O)NCCOc1ccccc1 | 2.57 | 3.02 | 2.47
33 | CCC(CC(C)C(=O)O)=C(c1ccccc1)c1ccccc1 (centres undefined) | -0.78 | -0.86 | 0.2
